{"source": "PubChem BioAssay AID1421", "about": "(Emory University Molecular Libraries Screening Center, 2008)", "note": "Out of some 1,300 compounds screened, about 140 (11%) were called active. The list is a sample of the results. Measured potencies and affinities stand elsewhere. Values without a mark were called inactive. The rule behind the calls is not given here.", "data": [{"target": "Prostaglandin E2 receptor EP2 subtype (Homo sapiens) (UniProt P43116)", "sequence (P43116 whole entry, looked up)": "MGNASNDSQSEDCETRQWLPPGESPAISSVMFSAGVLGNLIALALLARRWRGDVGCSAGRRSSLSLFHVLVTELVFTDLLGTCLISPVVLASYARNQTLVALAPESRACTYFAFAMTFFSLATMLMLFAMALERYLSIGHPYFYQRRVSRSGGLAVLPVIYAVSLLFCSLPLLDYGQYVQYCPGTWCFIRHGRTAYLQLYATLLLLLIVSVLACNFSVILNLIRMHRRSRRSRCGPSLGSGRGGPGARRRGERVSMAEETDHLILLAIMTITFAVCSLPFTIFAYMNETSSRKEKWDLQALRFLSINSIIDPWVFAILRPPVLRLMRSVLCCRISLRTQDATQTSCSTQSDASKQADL", "test": "EP2 receptor modulators, dose response, cell-based, human EP2, PGE2 EC50 shift (AID 1421)", "conditions": "EP2-expressing cells, PGE2 EC50 shift by compound; at 20 µM", "units": {"PGE2 EC50 with compound": "nM"}, "values": [{"compound": "COC(=O)c1sccc1NC(=O)c1cc2c(s1)CCCC2", "PGE2 EC50 with compound": 0.5}, {"compound": "COc1ccc(Cc2n[nH]c(=S)n2Cc2ccccc2)cc1Cl", "PGE2 EC50 with compound": 0.57}, {"compound": "CCOC(=O)c1c(NC(=O)Cc2cccs2)sc(C)c1C", "PGE2 EC50 with compound": 0.53}, {"compound": "CCOC(=O)Nc1sc2c(c1C(=O)OCC)CCC2", "PGE2 EC50 with compound": 0.57}, {"compound": "CCOC(=O)c1c(NC(=O)c2cccs2)sc2c1CCN(C(=O)OCC)C2", "PGE2 EC50 with compound": 0.43}, {"compound": "COC(=O)c1c(NC(=O)Cc2cccs2)sc2c1CCCC2", "PGE2 EC50 with compound": 0.49}, {"compound": "CCOC(=O)c1c(/N=C/C2C(=O)CCCC2=O)sc2c1CCCC2", "PGE2 EC50 with compound": 0.36}, {"compound": "CCOC(=O)c1c(NC(=O)c2ccc(Br)o2)sc(C)c1CC", "PGE2 EC50 with compound": 0.27}, {"compound": "COC(=O)c1c(NC(=O)c2ccc(Br)s2)sc2c1CCC2", "PGE2 EC50 with compound": 0.42}, {"compound": "CCOC(=O)c1c(NC(=O)CN2CCN(C(=O)c3ccco3)CC2)sc2c1CCCC2", "PGE2 EC50 with compound": 0.59}, {"compound": "Cc1cccc(/N=C/c2c(O)ccc3oc4c(c23)CCCC4)n1", "PGE2 EC50 with compound": 1.21}, {"compound": "C=CCSc1nc2ccsc2c(=O)n1-c1ccccc1", "PGE2 EC50 with compound": 0.37}, {"compound": "Oc1ccc(/C=N/N2CCN(C3c4ccccc4-c4ccccc43)CC2)c(O)c1", "PGE2 EC50 with compound": 0.25}, {"compound": "COc1cc(NC(=S)NC(=O)c2cc(C)cc(C)c2)ccc1NC(=O)c1cccs1", "PGE2 EC50 with compound": 0.3}, {"compound": "O=S(=O)(c1cccs1)N1CN(Cc2cccs2)c2nc3ccccc3nc21", "PGE2 EC50 with compound": 0.45}, {"compound": "CCOC(=O)c1c(NC(=O)CN(CC)CC)sc2c1CCN(C(=O)OCC)C2", "PGE2 EC50 with compound": 0.29}, {"compound": "CCOC(=O)c1c(N)nn(C(=O)C(C)(C)C)c1-c1ccccc1", "PGE2 EC50 with compound": 0.11}, {"compound": "Cc1cc(NC(=O)c2cc(-c3ccncc3)nc3c(C)cccc23)no1", "PGE2 EC50 with compound": 0.92}, {"compound": "CCOC(=O)c1c(NC(=O)c2ccc(N3C(=O)[C@@H]4[C@H](C3=O)[C@H]3C=C[C@@H]4C3)cc2)sc2c1CC(C)CC2", "note": "(stereo not given in full)", "PGE2 EC50 with compound": 0.47}, {"compound": "CCOC(=O)c1c(NC(=O)c2ccn(CC)n2)sc2c1CCCC2", "PGE2 EC50 with compound": 0.33}, {"compound": "CCOC(=O)c1c(NC(=O)Cn2nnc3ccccc32)sc2c1CCC(C)C2", "note": "(stereo not given)", "PGE2 EC50 with compound": 0.53}, {"compound": "CC(=O)Nc1sc2c(c1C(c1cccs1)N1CCOCC1)CCCC2", "note": "(stereo not given)", "PGE2 EC50 with compound": 0.33}, {"compound": "COC(=O)c1c(NC(=S)NN2CCOCC2)sc2c1CCCC2", "PGE2 EC50 with compound": 0.39}, {"compound": "CCOC(=O)c1c(NC(=O)COC(=O)Cn2c(C)nc3ccccc32)sc2c1CCCC2", "PGE2 EC50 with compound": 0.55}, {"compound": "COC(=O)c1c(NC(=O)c2ccccc2N(C)S(=O)(=O)c2ccccc2)sc2c1CCCC2", "PGE2 EC50 with compound": 0.38}, {"compound": "CCOc1ccccc1COC(=O)c1cccc(-n2cnnn2)c1", "PGE2 EC50 with compound": 0.54}, {"compound": "C/C(Cl)=C/Cn1c(SC(C)C)nc2c1c(=O)[nH]c(=O)n2C", "PGE2 EC50 with compound": 0.83}, {"compound": "NS(=O)(=O)c1ccc(NCc2cnc3ccccc3n2)cc1", "PGE2 EC50 with compound": 1.13}, {"compound": "Cc1ccccc1/C=C/c1nc2ccccc2c(=O)n1CCc1ccccc1", "PGE2 EC50 with compound": 0.19}, {"compound": "COc1cc(C2Oc3cc(C4Oc5cc(O)cc(O)c5C(=O)C4O)ccc3OC2CO)ccc1O", "note": "(stereo not given)", "PGE2 EC50 with compound": 1.94}, {"compound": "CCCCC(=O)Nc1sc2c(c1C(=O)OCC)CCC(C=O)=C2Cl", "PGE2 EC50 with compound": 1.75}, {"compound": "CCOC(=O)c1c(-c2cccs2)csc1NC(=O)CN1CCOCC1", "PGE2 EC50 with compound": 2.48}, {"compound": "CCCC/C(=N\\NC(=O)c1ccc(Br)o1)c1ccccc1", "PGE2 EC50 with compound": 0.6}, {"compound": "COc1cc2cc(Br)cc(Br)c2nc1C", "PGE2 EC50 with compound": 1.2}, {"compound": "CCC1CCc2c(sc3ncnc(N4CCOCC4)c23)C1", "note": "(stereo not given)", "PGE2 EC50 with compound": 0.42}, {"compound": "CCOC(=O)c1c(NC(=O)c2cccs2)sc2c1CCCC2", "PGE2 EC50 with compound": 0.75}, {"compound": "Cc1sc(NC(=O)c2cccs2)c(C(=O)OC(C)C)c1C", "PGE2 EC50 with compound": 0.27}, {"compound": "N#CCSc1nc2ccccc2c(=O)n1C1CCCCC1", "PGE2 EC50 with compound": 0.68}, {"compound": "O=C(OCc1ccc(Cl)cc1)c1ccccc1C(=O)c1ccccc1", "PGE2 EC50 with compound": 0.41}, {"compound": "O=C(c1ccccc1)N1N=C(c2ccccc2)CC1c1ccccc1O", "note": "(stereo not given)", "PGE2 EC50 with compound": 0.27}, {"compound": "O=C(Nc1nc(-c2cccs2)c(-c2ccccc2)s1)c1ccco1", "PGE2 EC50 with compound": 0.72}, {"compound": "COc1ccc(-c2nc(NC(C)=O)sc2-c2ccc(OC)cc2)cc1", "PGE2 EC50 with compound": 0.57}, {"compound": "CCCCCOC(=O)c1[nH]c2c(c1C)C(=O)C(C(=O)OC)C(C)C2", "note": "(stereo not given)", "PGE2 EC50 with compound": 0.88}, {"compound": "Nc1cccc(OCc2nc(N)nc(N)c2-c2ccc(Cl)cc2)c1", "PGE2 EC50 with compound": 0.92}, {"compound": "CCc1c(-c2n[nH]c(=S)n2Cc2ccccc2)csc1C", "PGE2 EC50 with compound": 0.32}, {"compound": "C=CCOc1nc(-c2ccncc2)nc2ccccc12", "PGE2 EC50 with compound": 0.27}, {"compound": "CCOC(=O)CN(C(=O)CSc1nnc(Cc2ccccc2)n1-c1ccc(C)cc1)c1ccccc1", "PGE2 EC50 with compound": 0.47}, {"compound": "Cc1ccc(C)c(CN2C(=O)C(C)Oc3ccc(C)cc32)c1", "note": "(stereo not given)", "PGE2 EC50 with compound": 0.3}, {"compound": "Oc1ccccc1-c1nc(N2CCCC2)c2ccccc2n1", "PGE2 EC50 with compound": 0.3}, {"compound": "CCOc1nc(-c2ccccc2O)nc2ccccc12", "PGE2 EC50 with compound": 0.32}, {"compound": "CCCC(=O)Nc1ccccc1Sc1ncnc2scc(-c3ccccc3)c12", "PGE2 EC50 with compound": 0.74}, {"compound": "CCCCC(CC)CN1CN(CC(CC)CCCC)CC(C)(N)C1", "note": "(stereo not given)", "PGE2 EC50 with compound": 0.75}, {"compound": "OCCCNc1nc(-c2ccc(Br)cc2)nnc1-c1ccc(Cl)cc1", "PGE2 EC50 with compound": 1.43}, {"compound": "COc1ccc(-n2c(COc3cccc4ccccc34)nnc2SCC#N)cc1", "PGE2 EC50 with compound": 0.49}, {"compound": "NCCc1c(-c2ccccc2)n(-c2ccccc2)c2ccccc12", "PGE2 EC50 with compound": 0.41}, {"compound": "FC(F)(F)c1cccc(/C=N/NC(=S)NC2CCCCC2)c1", "PGE2 EC50 with compound": 4.2}, {"compound": "O=C(CC(Sc1ccccc1)c1cccs1)c1ccco1", "note": "(stereo not given)", "PGE2 EC50 with compound": 0.41}, {"compound": "CCn1c2ccccc2c2cc([N+](=O)[O-])ccc21", "PGE2 EC50 with compound": 0.38}, {"compound": "CCn1c2ccccc2c2nc3ccccc3nc21", "PGE2 EC50 with compound": 0.63}, {"compound": "CC(C)n1c2ccccc2c2nc3ccccc3nc21", "PGE2 EC50 with compound": 0.41}]}]}
